Test results taken from PubChem BioAssay (NCI).
This is part of a sample that, as a whole, favours compounds with a hit. Of some 83,000 tested, about 20% had one in any assay.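 96-well plates, one dose, 48 hours. Percent growth reported; active if below 10.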 The source made the active and inactive calls.

Columns and labels:
Test in all cases: NCI-60 one-dose screen, 48 h (100 = growth as untreated, 0 = no growth, -100 = all killed)
Conditions in all cases: 10 µM unless noted
[1] = system: NCI-H23 lung
[2] = system: NCI-H226 lung
[3] = system: NCI-H322M lung
[4] = system: HOP-62 NSCLC
[5] = system: NCI-H460 lung
[6] = system: HOP-92 NSCLC
[7] = system: NCI-H522 lung
[8] = system: A549/ATCC NSCLC
[9] = system: 786-0 renal
[10] = system: COLO 205 colon

Measured: growth

O=C(O)c1cccc(-c2ccc(/C=N/NC(=O)c3[nH]c4ccc(Br)cc4c3-c3ccccc3)o2)c1
inactive: [1] 86.5% | [2] 87.9% | [3] 78.9% | [4] 68.9% | [5] 95.3% | [6] 69.1% | [8] 100% | [9] 84.6% | [10] 114%
active: [7] -12.6%

COc1cc2c(c(OC)c1OC)C(=O)CC(c1cccc(NC(=O)c3cc(NC(=O)[C@H](CO)NC(=O)OC(C)(C)C)ccc3Cl)c1)O2 (some centres not stated)
inactive: [1] 37.3% | [2] 33% | [3] 42.5% | [4] 50.3% | [5] 34.3% | [6] 39.7% | [7] 27.6% | [8] 58.2% | [9] 42.8%

Cc1ccc(-c2nnc3ccc(N/N=C/c4ccccc4)nn23)cc1
inactive: [1] 60.5% | [2] 98% | [3] 91.4% | [4] 88.5% | [5] 68.5% | [6] 70.5% | [7] 105% | [8] 93.1% | [9] 99% | [10] 98.4%

O=C1Nc2cc(Cl)ccc2/C1=C/c1cccc(OCc2ccccn2)c1
active: [6] -3.65% | [7] -42.4%
inactive: [1] 19.6% | [2] 38.6% | [3] 68.2% | [4] 17.4% | [5] 13.9% | [8] 37.5% | [9] 10.8% | [10] 51.7%

COc1ccc(C(=O)/C=C/c2cccc(Br)c2)cc1S(N)(=O)=O
inactive: [2] 17.4%
active: [1] -66.3% | [3] 3.22% | [4] -86.8% | [5] 2.36% | [6] -9.79% | [7] -79% | [8] -86.2% | [9] -98.3% | [10] -92.6%

CCOC(=O)COc1c(OC)c(OC)cc2oc(-c3cccc(C(=O)Nc4ccc(Cl)cc4)c3)cc(=O)c12
inactive: [1] 62.9% | [2] 76.2% | [3] 108% | [4] 54.9% | [5] 83.5% | [6] 52.6% | [7] 46% | [8] 77% | [9] 49.5% | [10] 39.8%

N/C(=N\c1nc2ccccc2s1)NC(=O)NCCCCCCO
inactive: [1] 31.4% | [2] 36.2% | [3] 71.1% | [4] 43.5% | [5] 59.3% | [6] 22% | [7] 36% | [8] 55% | [9] 58.7%

COc1ccc(-c2nc3ccc(C(=O)NN4C(=O)c5ccc([N+](=O)[O-])cc5C4=O)cc3[nH]2)cc1
inactive: [1] 98% | [2] 79.9% | [3] 96.1% | [4] 91.8% | [5] 100% | [6] 81% | [7] 88.6% | [8] 93% | [9] 87.7% | [10] 105%

c1ccc(-c2csc(Nc3cccc(Nc4nc(-c5ccccc5)cs4)c3)n2)cc1
inactive: [1] 36.8% | [2] 66.2% | [3] 58.1% | [4] 73% | [5] 26.9% | [6] 43.7% | [7] 11.4% | [8] 44.2% | [9] 50.4%

COc1ccc2oc3c4[nH]c5ccccc5c4c4c(c3c2c1)C(=O)N(C(=O)OC(C)(C)C)C4=O
inactive: [9] 11.6%
active: [1] -19.9% | [2] -1.92% | [3] 3.12% | [4] -18% | [5] 4.57% | [6] -14.6% | [7] -30.7% | [8] 0.48% | [10] -40.9%

CC(C)CSc1nc(NCCc2c[nH]c3ccccc23)c(C#N)c(-c2ccc(Cl)cc2)n1
inactive: [1] 69.2% | [2] 51.3% | [3] 86.5% | [4] 49.3% | [5] 30.3% | [6] 36.3% | [7] 68.7% | [8] 63% | [9] 67% | [10] 41%

COc1ccc(C(SCCNCc2cc(N(C)C)ccn2)(c2ccccc2)c2ccccc2)cc1
active: [1] -10.7% | [5] -58.6% | [6] -16.5% | [7] -20.6% | [9] -23.1% | [10] -78%
inactive: [2] 15.1% | [3] 27.5% | [4] 10.9% | [8] 10.1%

CC(=O)Oc1ccc(/C=C/C(=O)N[C@@H](Cc2ccccc2)C(O)C(=O)NCc2ccccc2)cc1OC(C)=O (some centres not stated)
inactive: [1] 93.3% | [2] 102% | [3] 83.4% | [4] 95.2% | [5] 56% | [6] 90% | [7] 17.2% | [8] 87.7% | [9] 81.6% | [10] 91.1%

Cc1cccc(NC(=O)[C@]23CCC(C)(C)CC2C2=CCC4[C@@]5(C)C[C@@H](O)[C@H](O)[C@@](C)(CO)C5CC[C@@]4(C)[C@]2(C)CC3)c1 (some centres not stated)
inactive: [3] 51.6% | [4] 50.9% | [7] 10.8% | [8] 21.1% | [9] 22.7%
active: [1] -27.7% | [2] -17.8% | [5] -18.3% | [6] -24.8% | [10] -31.7%

Cc1c(C(=O)NNC(=O)c2ccc(Cl)cc2)nnn1-c1ccc(Cl)cc1
inactive: [1] 106% | [2] 95.3% | [3] 89.7% | [4] 97.3% | [5] 104% | [6] 79.1% | [7] 96.9% | [8] 95.2% | [9] 94.2% | [10] 97.2%

O=C(COc1ccc(NC(=O)Nc2ccc(Cl)c(Cl)c2)cc1)N=Nc1c(O)[nH]c2ccc([N+](=O)[O-])cc12
inactive: [1] 62.1% | [2] 90.1% | [3] 85.3% | [4] 76.4% | [6] 94% | [7] 61.1% | [8] 62.4% | [9] 53.7% | [10] 14.3%
active: [5] 3.51%

Cc1cc(N=C2NC(=O)CS2)n[nH]1
inactive: [1] 110% | [2] 132% | [3] 95.5% | [4] 116% | [5] 113% | [6] 115% | [7] 103% | [8] 109% | [9] 103% | [10] 108%

COc1cc(OC)cc(C(=O)Nc2cccc(-c3cn(-c4ccc(S(N)(=O)=O)cc4)nn3)c2)c1
active: [4] 6.62%
inactive: [1] 80.3% | [2] 57.5% | [3] 89.9% | [5] 82.8% | [6] 24.2% | [7] 69.1% | [8] 90.9% | [9] 74.6% | [10] 109%

COc1ccc(C(=O)/C=C/c2ccc(OCc3ccccc3)c(OC)c2)cc1OC
active: [5] 5.57%
inactive: [1] 27.1% | [2] 79.1% | [3] 15.7% | [4] 35.3% | [6] 38.3% | [7] 11.3% | [8] 14.4% | [9] 35.9% | [10] 51.5%

CN(C)CCOc1ccc(C(=O)C2[C@H](c3ccc(Cl)cc3)[C@@H](c3ccccc3)NC23C(=O)Nc2ccccc23)cc1 (some centres not stated)
active: [5] 9.91% | [10] -63.2%
inactive: [1] 79.6% | [2] 72% | [3] 82.5% | [4] 84.2% | [6] 21.4% | [7] 89.6% | [8] 48.1% | [9] 40.8%

COc1ccccc1/C=C/C(=O)c1ccc(OC)c(S(N)(=O)=O)c1
inactive: [1] 23.2% | [2] 39.8% | [3] 30.5% | [4] 13.5% | [6] 48.6% | [9] 24%
active: [5] 5.83% | [7] -9.78% | [8] 5.93% | [10] 1.12%

Cc1cc2c(cc1Cl)C(=O)/C(=C/c1ccccc1)O2
inactive: [2] 14.6% | [3] 73.5% | [4] 21.8% | [5] 24.6% | [6] 44.4% | [10] 32.7%
active: [1] 0.835% | [7] -75% | [8] -59.7% | [9] -38.5%

COc1ccc(C2=NN(c3ccccc3)C(c3ccc(OCc4ccccc4)c(OC)c3)C2)cc1OC (configuration not stated)
inactive: [1] 107% | [2] 124% | [3] 103% | [4] 109% | [5] 104% | [6] 105% | [7] 85.4% | [8] 101% | [9] 97.1% | [10] 94.1%

C/C(=N\Nc1ccc(S(N)(=O)=O)cc1)c1ccc(N=Nc2c(Nc3ccccc3)[nH][nH]c2=O)cc1
inactive: [2] 42.5% | [8] 75%
active: [1] 0.196% | [3] 9.22% | [4] -17.8% | [5] 8.87% | [6] -7.76% | [7] -28.8% | [9] -45.3% | [10] -10.5%

C=C1CCC2C3(C)COC(c4ccc(F)cc4)OC3CCC2(C)C1CC(O)C1=CCOC1=O (configuration not stated)
active: [7] -28.2%
inactive: [1] 51.2% | [2] 58% | [3] 82.1% | [4] 81.7% | [5] 93.8% | [6] 45.9% | [8] 59.6% | [9] 19.4% | [10] 22.8%

Cc1cc(C)cc(C(=O)Nc2cccc(-c3cn(-c4ccc(S(N)(=O)=O)cc4)nn3)c2)c1
active: [1] 0.645% | [4] -18.3% | [6] -56.2% | [9] -66.3%
inactive: [2] 15.9% | [3] 68.5% | [5] 41.4% | [7] 61.7% | [8] 62.2% | [10] 141%
